Source: PubChem BioAssay
Sfp PPTase inh – qHTS Assay for Inhibitors of Bacillus subtilis Sfp phosphopantetheinyl transferase (PPTase) | Biochemical Sfp PPTase activity, qHTS | 3.5% of 310,000 active | AID 1490, 2009 | Potency, µM, inactives show largest response in the series, negative = inhibition, actives largely listed as inhibitors;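 further: the enzyme is Sfp with the accession as filed and its product quenches rhodamine fluorescence; 0% = enzyme reaction without inhibitor and -100% = no enzyme wells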
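With Hepes-Na pH 7.6 buffer containing 10 mM MgCl2, Sfp (15 nM) modified BHQ-2-YbbR (12.5 uM) using rhodamine-CoA (5 uM). Two reads 30 minutes apart at 525/598 nm yielded each well's rate.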
BAZ2B inh – qHTS Assay for Inhibitors of BAZ2B. AlphaScreen BAZ2B-H3K14Ac peptide displacement. 4.4% of 360,000 active. AID 504333, 2011. Potency, µM (series often up to 114 µM), for the others: top-dose activity change, negative = inhibition, actives largely listed as inhibitors; further: on the % scale 0 is the no-effect control and ±100 the full control effect; nearly all actives have a fitted effect of over 60% in size
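AlphaScreen displacement: compounds (up to 110uM) incubated 30 min at room temperature with a preformed 50 nM BAZ2B/50 nM biotinylated H3K14Ac peptide complex in PBS pH 7.4 with Tween-20. Donor and acceptor beads at 10 ug/mL final added, 20 min light-protected before reading.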
L3MBTL1 inh – qHTS Assay for the Inhibitors of L3MBTL1. Lethal(3)malignant brain tumor-like protein 1 (Homo sapiens), Q9Y468. AlphaScreen L3MBTL1–H3K9me1 peptide binding. Potency, µM (highest dose often 57.1 µM), for inactives: at the top dose activity, negative = inhibition, usual class: inhibitors. 0.66% of 230,000 active. AID 485360, 2010; further: on the % scale 0 is the no-effect control and ±100 the full control effect; nearly all actives have a fitted effect of over 60% in size
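L3MBTL1 (50 nM) pre-complexed 30 min with biotinylated H3(1-15)K9me1 peptide (75 nM), then compounds added for 30 min at room temperature; AlphaScreen streptavidin donor/nickel chelate acceptor beads (10 ug/mL final) read after 30 min dark incubation.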
JMJD2A Tudor – qHTS Assay for Inhibitors of JMJD2A-Tudor Domain | Lysine-specific demethylase 4A (Homo sapiens), O75164 | AlphaScreen JMJD2A-Tudor / H3K4me3 peptide binding | Potency, µM (highest dose often 114 µM), for the others: at the top dose activity change, negative = inhibition, actives largely listed as inhibitors | 4.4% of 390,000 active; further: on the % scale 0 is the no-effect control and ±100 the full control effect; nearly all actives have a fitted effect of over 50% in size
HP1b binding inh – HTS for Inhibitors of HP1-beta Chromodomain Interactions with Methylated Histone Tails; Chromobox protein homolog 1 (Homo sapiens), P83916; AlphaScreen HP1-beta / biotin-H3K9me3 peptide binding; Potency, µM (titrated, usually from 114 µM), without a hit: at the highest dose activity change, negative = inhibition, actives largely listed as inhibitors; 0.56% of 390,000 active; further: nearly all actives have a fitted effect of over 70% in size
Target sequence (P83916 whole entry, looked up): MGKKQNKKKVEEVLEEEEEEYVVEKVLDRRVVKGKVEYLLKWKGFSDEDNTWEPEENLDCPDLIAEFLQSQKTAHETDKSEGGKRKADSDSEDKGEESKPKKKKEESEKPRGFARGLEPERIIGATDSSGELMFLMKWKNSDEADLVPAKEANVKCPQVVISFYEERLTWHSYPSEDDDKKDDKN
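AlphaScreen: HP1-beta (50 nM) preformed 30 min with biotin-H3(1-18)K9me3 peptide (50 nM) in PBS pH 7.4, 0.01% Tween-20. Compound added for 30 min at RT, then streptavidin donor/nickel chelate acceptor beads (10 ug/mL) for 30 min.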
G9a block – qHTS Assay for Inhibitors of Histone Lysine Methyltransferase G9a; Potency, µM (highest dose often 102 µM), for the others: at the top dose activity, negative = inhibition, usual class: inhibitors; 8.8% of 350,000 active; AID 504332, 2011; G9a H3K9 monomethylation, AlphaScreen, 2 h; further: on the % scale 0 is the no-effect control and ±100 the full control effect; nearly all actives have a fitted effect of over 75% in size
Target sequence (Q96KQ7 913-1193 limits assumed): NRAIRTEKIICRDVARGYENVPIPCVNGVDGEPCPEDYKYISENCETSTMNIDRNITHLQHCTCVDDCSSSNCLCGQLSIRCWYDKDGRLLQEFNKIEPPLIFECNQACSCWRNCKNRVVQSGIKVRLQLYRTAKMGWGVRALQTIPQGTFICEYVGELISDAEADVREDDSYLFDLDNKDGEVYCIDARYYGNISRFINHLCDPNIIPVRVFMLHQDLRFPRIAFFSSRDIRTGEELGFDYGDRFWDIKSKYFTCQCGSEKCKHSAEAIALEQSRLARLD
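Chemiluminescent proximity detection of H3K9 monomethylation, read after 10 min bead incubation in the dark. Reaction: 20 nM G9a, 500 nM biotin-H3K9 peptide, 20 uM SAM cofactor, 2 h, room temperature, following 15 min enzyme-compound preincubation.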
Numbers without * were called inactive; u = inconclusive; x = not tested or not shown; ! = repeats disagree; [ ] = remark or other dose. Compounds with a hit are over-represented: about 12% of the library has one in this group of screens. The call rests on the fitted dose curve; in most records, active means well fitted curve in the direction sought with a large enough effect; inconclusive means small, poorly fitted or top-dose-only effect, or another doubt; inactive means no such curve, though single readings can be large; an effect the other way counts as inactive or inconclusive. Potency means the concentration at half of the fitted maximal effect.

SMILES	Sfp PPTase inh	BAZ2B inh	L3MBTL1 inh	JMJD2A Tudor	HP1b binding inh	G9a block
CC1(C)CC(N2CCOCC2)=CC(=[N+]2CCOCC2)C1	-10%	-15%	10%	u	u	40µM*
CCn1c(SCC(=O)Nc2c(C)cccc2C)nnc1-c1nonc1NC(C)=O	x	-22%	x	2%	50%	19%[59 µM]
COc1ccccc1N1CCN(CCCOc2ccc(F)cc2)CC1	-23%	u	x	2.2µM*	u	8.9µM*
CCOC(=O)N1CCC(NC(=O)C2CCN(C(=O)c3cc4oc(C)cc4n3Cc3c(F)cccc3Cl)CC2)CC1	20µM*	u	-6%	u	-8%	35µM*
CC1CCC/C(=C\c2ccc(O)cc2)C1=O (stereo not given)	x	x	x	-6%	22%	x
CN1CCN(CCc2ccc(Cl)c(Cl)c2)CC1	-11%	x	x	x	x	42%[59 µM]
Cc1ccc(C(=O)N/N=C\c2ccccn2)cn1	7.1µM*	u	2%	79µM*	12%	25%
Cc1cc(Cl)ccc1NC(=O)c1cc(S(=O)(=O)N2CCOCC2)cn1C	x	3%	x	-16%	21%	10%[59 µM]
CC1=CC(c2ccc(Cl)cc2)n2nc(NC(=O)c3ccccc3)nc2N1 (stereo not given)	-8%	56µM*	x	-30%	54%	14µM*
Cc1c(Cl)cccc1NS(=O)(=O)c1ccc2c(c1)C1C=CCC1C(c1ccc(C(=O)O)cc1)N2 (stereo not given)	u	45µM*	7.9µM*	56µM*	50µM*	2.8µM*
Cc1ccccc1COC(=O)CNC(=O)c1sc2ccccc2c1Cl	x	29%	31%	21%	84%	21%
O=C(Cn1c(=O)n(Cc2nc(-c3ccccc3)no2)c(=O)c2cc3c(cc21)OCO3)Nc1cccc(C(F)(F)F)c1	x	-12%	x	-9%	24%	-15%[59 µM]
CCN=C1S/C(=C/c2ccc(-c3ccc(Cl)cc3C(=O)O)o2)C(=O)N1CC	-29%	u	x	-15%	44%	45µM*
COc1cc(C2/C(=C(/O)c3ccccc3)C(=O)C(=O)N2c2ccccn2)ccc1O (stereo not given)	-3%	-20%	-2%	u	2%	-30%
Cc1c(CNC(C)CCc2ccccc2)c(C(=O)O)c(C)n1Cc1ccc(F)cc1Cl (stereo not given)	x	-23%	x	-22%	26%	-1%[59 µM]
CC(=O)n1c(Cl)c(NC(=O)CCl)c2ccccc21	12%	45µM*	x	-3%	26%	u
Cc1ccc([N+](=O)[O-])cc1S(=O)(=O)NCCc1c(C)[nH]c2c(C)cccc12	-12%	-1%	-2%	-10%	u	29%
CCOc1ccccc1O[C@@H](c1ccccc1)[C@@H]1CNCCO1	17%	x	x	x	x	-28%[12.7 µM]
O=[N+]([O-])c1cccc(/C=N/N2CCN(c3ccccn3)CC2)c1	u	-38%	0%	-22%	u	32µM*
CC1CCc2noc(NC(=O)c3ccccc3[N+](=O)[O-])c2C1 (stereo not given)	x	u	x	u	-14%	16µM*
CC(C)C1Nc2ccc(S(N)(=O)=O)cc2C2C=CCC21 (stereo not given)	35µM*	u	-22%	u	-8%	1.4µM*
CN1CCN(C(=O)c2ccc3c(=O)n(-c4ccc(F)cc4)c(=S)[nH]c3c2)CC1	-27%	-19%	9%	10µM*	43%	u
COc1cc(/C=N/NC(=O)Cn2cnc3c2c(=O)n(C)c(=O)n3C)cc(OC)c1OC	7%	3%	9%	1%	25%	-3%[12.7 µM]
CCOC(=O)c1ccccc1NC(=O)NCc1cccn1Cc1ccc(F)cc1	x	-19%	x	0%	50%	16%[59 µM]
COc1ccc(S(=O)(=O)C(C#N)c2nc3ccccc3nc2N2CCC(C)CC2)cc1 (stereo not given)	u	45µM*	2%	x	x	3.2µM*
SMILES	Sfp PPTase inh	BAZ2B inh	L3MBTL1 inh	JMJD2A Tudor	HP1b binding inh	G9a block
CN(C)S(=O)(=O)c1cccc(NC(=O)c2cccc(S(=O)(=O)N3CCCCC3)c2)c1	x	3%	-1%	-21%	16%	50µM*
COC(=O)/C=c1\[nH]c2nnc(C)n2c1=O	-2%	-14%	x	u	36%	-10%
COc1ccccc1NS(=O)(=O)c1cc(NC(C)=O)ccc1N1CCCCC1	45µM*	x	-11%	79µM*	u	8.9µM*
CC1CCC(=O)N(CCSc2ccccc2)CC1 (stereo not given)	24%	-4%	0%	-15%	20%	23%
O=C(NC1CCCCCC1)C1CCN(C(=O)c2cccc(Cl)c2)CC1	6%	8%	x	6%	5%	14%[59 µM]
Cc1ccc(C)c(OCC(=O)Nc2ccc(N3CCOCC3)cc2)c1	-7%	u	-20%	u	-16%	32µM*
CCOC(=O)C(C)n1cnc2c(nnn2-c2ccccc2)c1=O (stereo not given)	10%	-22%	11%	2%	41%	15%
CCOC(=O)Cn1c(=O)n(CC2CCCO2)c2nc(-c3ccccc3)nc(C(N)=O)c21 (stereo not given)	x	-2%	x	-5%	22%[57 µM]	-1%[59 µM]
Cc1ccccc1/C=N/N1CCN(c2ccccc2)CC1	-3%	20µM*	u	u	u	28µM*
O=C(Nc1ccc2nc(-c3ccccc3)[nH]c2c1)c1cccs1	6%	-6%	x	-20%	12%	u
O=C(NC(=S)N1CCCCC1)c1csc([N+](=O)[O-])c1	-3%	-32%	1%	-13%	-21%	25µM*
CCOC(=O)c1ccc2nc(C)cc(Nc3ccc(OC(C)C)cc3)c2c1	x	-13%	x	-16%	27%	-39%[59 µM]
Cc1cccc(C(=O)Nc2cccc(C(=O)N/N=C/c3ccccn3)c2)c1	-15%	4%	x	-24%	23%	u
Cc1ccc(N=C2NC(=O)/C(=C\c3cccs3)S2)cc1C	2%	12%	18%	u	8%	2.8µM*
Cc1cc(Cl)ccc1OCC(=O)NNC(=O)c1cccnc1	5%	-2%	x	-9%	50%	x
CC[n+]1ccc(/C=C2\Sc3ccccc3N2CCCS(=O)(=O)[O-])c2ccccc21	-11%	50µM*	-15%	u	u	x
CC(=O)NNC(=O)CN1C(=O)/C(=C/c2ccccc2)SC1=S	1%	-7%	x	-27%	37%	27%[59 µM]
CCCN1C(=O)/C(=C/C=C2\N(CC)c3ccccc3C2(C)C)SC1=S	16%	1.8µM*	-16%	11µM*	10µM*	u
